# Assay results reported in PubChem BioAssay AID485314 (National Center for Advancing Translational Sciences (NCATS), 2010).
# Among all 340,000 compounds or so, about 4,500 (1.3%) were called active. Roughly 5% stayed inconclusive and do not appear here. This is one part of a sample in which actives are shown more often than they occur. Values without a mark were called inactive. Calls come from the whole dose curve; as a rule, active = well fitted inhibition curve with a large enough effect; inconclusive = small, poorly fitted or top-dose-only effect, or another doubt; inactive = no such curve, though single readings can be large or run the other way.
# Biological target: DNA polymerase beta (Homo sapiens) (UniProt P06746)
# Assay: qHTS Assay for Inhibitors of DNA Polymerase Beta
# Conditions: Pol beta primer extension/strand displacement, fluorescence kinetic; series mostly up to 114 µM; activity change, negative = inhibition: at the top concentration
# Excerpt: The base excision repair system in human cells is a target for therapeutic modulation of the response to irradiation treatment and DNA-damaging drugs. A key enzyme in this system is the bi-functional DNA polymerase known as DNA polymerase Beta (Pol Beta). The following is a homogeneous kinetic assay to study the primer extension and strand-displacement reaction catalyzed by pol beta.
# A stepwise description of the 1536-well assay is shown in next Table. Three microliters of reagents (buffer in column 3 and 4 as negative control and 10 nM Pol beta in columns 1, 2, and 5-48) was dispensed into 1,536-well black solid-bottomed plate. Compounds (23 nL) were transferred via Kalypsys pin tool equipped with 1536-pin array (10 nL slotted pins, V&P Scientific, San Diego, CA). The plates were incubated for 15 min at room temperature, and 1 uL substrate (50 nM final concentration) were added to start the reaction and immediately read at 0 min read on Viewlux reader. The plate were further incubated for 10 min at room temperature, and then read on Viewlux again. Throughout the screen, reagent bottle and all liquid lines were chilled and made light-tight to minimize reagent degradation. All screening operations were performed on a fully integrated robotic system (Kalypsys, San Diego, CA) containing one RX-130 and two RX-90 anthropomorphic robotic arms (Staubli, Duncan, SC). Library plates were screened starting from the lowest and proceeding to the highest concentration, and a double-dipping step of the highest concentration was required to access higher concentrations of compounds. Vehicle-only plates, with DMSO being pin-transferred to the entire column 5-48 compound area, were inserted uniformly at the beginning and the end of each library in order to monitor for and record any shifts in the background, which can be affected by reagent dispensers or loss in enzyme activity overtime. Screening data were corrected, normalized, and concentration-effect relationships were derived by using publicly-available curve fitting algorithms developed in-house (http://ncgc.nih.gov/pub/openhts). A four parameter Hill equation was fitted to the concentration-response data by minimizing the residual error between the modeled and observed responses.
# % is set by controls: 0 for no effect and ±100 for the full control effect; potency is the fitted concentration of half-maximal effect.
Structure (SMILES),Potency,"activity change, negative = inhibition [%]"
O=C(NCCN1C(=O)S/C(=C\c2cccnc2)C1=O)c1cccc(OC(F)F)c1,,21.8
Cc1cc(C)c2oc(C(=O)Nc3ccc(S(=O)(=O)N(C)c4ccccc4)cc3)cc(=O)c2c1,,26.5
CC(C)(C)c1ccc(C(=O)Nc2ccc3c(c2)CCCN3C(=O)c2cccs2)cc1,,47.1
CCc1c(C)nc2cc(-c3cccs3)[nH]n2c1=O,,8.34
c1ccc(-c2ccc(OCCN3CCOCC3)cc2)cc1,,10.7
CCN(CC)c1ccc(NC(=O)Cn2nc3c(cc2=O)CCCC3)c(C)c1,,-15.3
CCC1=Nc2cc(C(=O)NCC(C)c3ccccc3)ccc2Sc2ccc(C)cc21 (stereo not given),,-9.44
Cc1ccc(NC(=O)COc2ccc(/C=N\NC(=O)c3cccnc3)cc2)cc1C,,-0.199
COc1ccccc1Nc1c2c(nc3ccc(NC(=O)/C=C/c4cc(OC)c(OC)c(OC)c4)cc13)CCCC2,,-13
COc1ccc(OCC(=O)NNC(=O)c2ccc(-c3ccccc3)cc2)cc1,44.7 µM (active),
CCN1CCN(c2ncnc3c2cnn3-c2ccc(C)c(C)c2)CC1,,2.84
CCOC(=O)c1cc(-c2ccccc2)n(CCC(=O)Nc2ccccc2CC)c1C,,0.554
O=C1c2ccccc2NC(c2ccc(-c3cccc(Cl)c3)o2)N1O (stereo not given),,1.84
Cc1nn(-c2ccc(N3CCCCC3)nn2)c(C)c1CCC(=O)NCc1ccccc1F,,4.44
O=c1cc(C(F)(F)F)[nH]c(=O)n1C1CCCCC1,,5.99
CCC(CC)C(=O)Nc1ccc(S(=O)(=O)Nc2nccs2)cc1,,17.1
Cc1ccc2nc(-c3ccncc3)cc(C(=O)Nc3ccc4c(c3)OCCO4)c2c1,,10.7
CCOc1ccccc1NC(=O)Cc1cccs1,10 µM (active),
Cc1nc2c(c(C)nn2-c2ccccc2)c(C)c1CCC(=O)NCCc1ccc(Cl)cc1,,1.97
CC(=C/c1ccccc1)/C=N/NC(=O)c1cc(C)oc1C,,21.3
COc1ccc(N2CCN(S(=O)(=O)CCNC(=O)C(c3ccccc3)c3ccccc3)CC2)cc1,,-0.733
C/C(=N\Nc1ncc(Cl)cc1Cl)c1cccs1,,-23.8
COc1cc2ccccc2cc1C(=O)Nc1cccc(-c2nc3ccccc3o2)c1,,1.22
O=C(OCN1C(=O)c2ccccc2C1=O)/C(=C\c1ccco1)NC(=O)c1ccccc1,,17.1

Structure (SMILES),Potency,"activity change, negative = inhibition [%]"
CCc1ccc2nc3sc(C(=O)Nc4nnc(CC)s4)c(N)c3cc2c1,25.1 µM (active),
O=C(Nc1nnc(C2CC(=O)N(c3ccc(Cl)cc3)C2)s1)c1ccco1 (stereo not given),,-0.775
O=C(CCN1C(=O)/C(=C/c2cccs2)SC1=S)NNC(=O)c1cccc(O)c1,,-8.72
COc1ccc(/C=C2/SC(=O)N(CCCCCC(=O)Nc3ccccc3C(=O)O)C2=S)cc1,,24.4
CCc1nc2c(cnn2-c2ccc(C)cc2)c(=O)n1-c1ccc(C)cc1,,-17.5
CCCCNC(=O)C1CCCN(c2nnc(C)c3c(C)n(-c4ccc(Cl)cc4)nc23)C1 (stereo not given),,37
O=C(NCCSc1ccccc1)c1ccco1,,6.21
O=C(c1ccc(C(F)(F)F)cc1)C1CCCN(C(=O)c2csnn2)C1 (stereo not given),,3.97
Cc1cccc(-c2nnc(SCC(=O)N3CCCc4ccccc43)o2)c1,,19.1
COc1cccc2c(C)c(C(=O)O)[nH]c12,50.1 µM (active),
Cc1ccc(C)c(Oc2c(C(F)(F)F)oc3c(CN4CCN(C)CC4)c(O)ccc3c2=O)c1,,-17.9
COc1ccc(/C=C/c2nc(C#N)c(NCc3ccc(F)cc3)o2)cc1OC,,-25.4
O=C(C1CCC(Cn2c(=O)c3sccc3n(Cc3ccccc3F)c2=O)CC1)N1CCCCC1 (stereo not given),,-0.425
COc1ccc(NC(=O)c2ccco2)cc1NC(=O)COc1ccc(C)c(C)c1,11.2 µM (active),
CCN(CC)C(=O)CSc1nc2ccsc2c(=O)n1Cc1ccccc1Cl,,-18.1
O=c1c2ccccc2oc2nc(C3CCCCC3)n(Cc3ccco3)c(=O)c12,,-1.37
CCc1nnc(NC(=O)Cc2cccs2)s1,,-16.2
O=C(COC(=O)[C@H](Cc1ccccc1)NC(=O)c1cccs1)Nc1cc(F)ccc1F,79.4 µM (active),
CCOC(=O)c1ccc(NC(=O)c2csc3c2CCCCC3)cc1,,6.91
O=[N+]([O-])c1cc(-c2nc(-c3ccccc3)no2)ccc1NCc1ccco1,,1.56
O=C(NCCCCCCNC(=O)NCc1ccco1)NCc1ccco1,,24.2
CSc1ccccc1NC(=O)CCS(=O)(=O)c1nc(-c2cccs2)cc(C(F)(F)F)n1,,-1.2
COc1ccc(C)cc1NC(=O)C(=O)NCCc1sc(-c2cccc(C)c2)nc1C,,1.3
CC(C)(C)c1ccc(C(=O)NCC(c2ccco2)S(=O)(=O)c2ccc(F)cc2)cc1 (stereo not given),,-18.4

Structure (SMILES),Potency,"activity change, negative = inhibition [%]"
COc1ccc2[nH]c(C(=O)N/N=C/c3cc(OC)c(OC)c(OC)c3)cc2c1,8.91 µM (active),
COc1cccc(CN2CCc3nc(SCC(=O)Nc4ccccc4)[nH]c(=O)c3C2)c1,,18.1
O=C(/C=C/c1ccccc1)N1CCN(Cc2cc(=O)n3nc(-c4ccccc4F)sc3n2)CC1,,5.97
CCN(CCCNC(=O)c1cc(Nc2ccc(OC)cc2)nc2ccccc12)c1cccc(C)c1,,30.8
CCC(C)Nc1oc(-c2ccc(COc3ccc(Cl)cc3)o2)nc1C#N (stereo not given),,-4.08
O=C(CSC(=S)N1CCOCC1)c1cc(Br)cc(Br)c1O,31.6 µM (active),
COc1ccc(/C=C/C(=O)c2cc(Br)ccc(=O)c2O)cc1,50.1 µM (active),
CCN(Cc1ccccc1)S(=O)(=O)c1ccc2c(c1)CCCN2C(C)=O,,31.7
Cc1c(CCC(=O)O)c(=O)oc2c(C)c(OCc3ccccc3Cl)ccc12,12.6 µM (active),
Cc1ccccc1CNC(=O)CCCn1nc(C)c2sc3ccccc3c2c1=O,,-3.26
Clc1ccc(CSc2nncn3c2cc2occc23)cc1,31.6 µM (active),
COc1ccc(-c2nc3sc(CCNC(=O)C(C)(C)C)c(C)n3n2)cc1,,13.6
O=C(CCCN1C(=O)/C(=C/c2ccccc2)SC1=S)Nc1ccc(O)cc1,,0.267
COCCN1C=C2C(=O)C(C)(OC(=O)C3CCCC3)C(=O)C=C2C=C1c1ccsc1 (stereo not given),,0.629
O=c1cc2nc(-c3ccccc3)nc(SCCOc3ccc(Cl)cc3)n2[nH]1,20 µM (active),
CCc1ccccc1NC(=O)Cn1c(=O)n(-c2cccc(C)c2)c(=O)c2c1c1cc(OC)ccc1n2C,,1.55
O=C(Nc1ccc(C(=O)N2CCCCC2)cc1)c1cccc([N+](=O)[O-])c1,,42.3
COc1ccccc1C(=O)OCc1cc(=O)n2nc(-c3cccs3)sc2n1,17.8 µM (active),
Cc1c(CCNC(=O)c2ccc(C(F)(F)F)cc2)sc2nc(-c3ccc(F)cc3)nn12,,-1.1
CCOc1ccc(OCC)c(NC(=O)CN(c2ccc(C)cc2)S(=O)(=O)c2c(C)n[nH]c2C)c1,,6.89
COc1ccc(NC(=O)CSC2=Nc3ccccc3C3=NC(CC(=O)NCc4ccccc4OC)C(=O)N23)cc1Cl (stereo not given),,-12
CCOc1ccc(N(CC)S(=O)(=O)N2CCCC(C(=O)Nc3ccc(C(C)=O)cc3)C2)cc1 (stereo not given),,4.94
COc1ccc(-n2nc(C(=O)NCCc3ccc(Cl)cc3)c3c4ccccc4n(C)c3c2=O)cc1Cl,,10.3
Cc1n[nH]c(=O)nc1N/N=C/c1cccs1,,0.0263

Structure (SMILES),Potency,"activity change, negative = inhibition [%]"
CCOc1ccc(NC(=O)c2c(NC(=O)Cc3ccccc3)sc3c2CCCCC3)cc1,,25.9
CCc1nnc(NS(=O)(=O)c2ccc(NC(=S)NC(=O)/C=C/c3cccs3)cc2)s1,89.1 µM (active),
COc1ccc(NC(=O)CSc2nc(NS(=O)(=O)c3ccc(C)cc3)cc(=O)[nH]2)cc1,17.8 µM (active),
CCN1CCN(C(c2ccc(C)cc2)c2c(O)cc(C)n(Cc3ccco3)c2=O)CC1 (stereo not given),,-20
COc1ccccc1NC(=O)COC(=O)Cc1ccc(S(=O)(=O)N2CCCCC2)s1,,-5.94
CCOC(=O)c1ccc(-c2ccc(/C=C(\C#N)C(=O)Nc3ccc(OCC)cc3)o2)cc1,,78.1
CCCCCOc1ccc(/C=C/C(=O)NCCc2nc3ccccc3[nH]2)cc1OC,15.8 µM (active),
O=C(NCc1ccco1)c1nc2ncccn2n1,,11.7
CCS(=O)(=O)c1cc([N+](=O)[O-])c(Sc2ccccc2N)s1,,18
O=C(O)c1ccc(Nc2nc(-c3ccccc3)c3cc(Br)ccc3n2)cc1,,29.2
O=C(NC1CCCCC1)C1CCCN(S(=O)(=O)c2ccc(Br)s2)C1 (stereo not given),,38
Cn1cc(S(=O)(=O)N2CCCCCC2)cc1C(=O)N1CCN(c2ccc(F)cc2)CC1,,3.17
c1ccc(CSc2nnc(-c3ccco3)c(-c3ccco3)n2)cc1,7.94 µM (active),
Cc1ccc(C2CCN(C(=O)c3cnn(-c4ccccc4Cl)c3C3CCN(C(=O)OC(C)(C)C)CC3)C2)cc1 (stereo not given),,2.89
COC(=O)c1cnn(-c2ccc(C(=O)Nc3ccc(OC(F)(F)F)cc3)cc2)c1N,,5.55
CCC(=O)Nc1cccc(C(=O)OCc2cc(=O)n3nc(CC)sc3n2)c1,,-0.24
CCN(CCCNC(=O)CSc1cc(=O)n(C)c2cc(Cl)ccc12)c1cccc(C)c1,,-18.6
COc1ccc(CCNc2ncnc3c2cnn3-c2ccc(C)cc2)cc1,,6.86
COc1ccc(Cl)cc1NC(=O)CCC(=O)c1ccc(C)cc1,,0.944
Cc1ccc(C(=O)Oc2coc(CSc3nnc(NC(=O)c4cccs4)s3)cc2=O)cc1C,20 µM (active),
Cc1cccc2c1-c1sc(C(=O)Nc3ccc(F)cc3F)cc1CO2,,-1.64
COc1ccccc1N1CC(C(=O)Nc2ccc(S(=O)(=O)N3CCOCC3)cc2)CC1=O (stereo not given),79.4 µM (active),
Cc1nn2c(=O)cc(COC(=O)c3ccccc3NC(=O)COc3ccccc3C)nc2s1,,32.7
